# Screening results: PubChem, several laboratories
# CCHF vOTU inh – CCHFV vOTU protease inhibition; Pep-AMC fluorescence; inhibition, % at 11.5 µM; 370,000 tested, 0.55% active; AID 651958; note: 0% = vehicle wells with enzyme and 100% = no enzyme wells
# FBA Mtb inh – Mtb fructose-bisphosphate aldolase inhibition; purified M. tuberculosis FBA, fluorescence read-out; inhibition, % at 1 µM; 360,000 tested, 2.3% active; AID 588726; in the data active = inhibition above about 27%;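 note: 0% = vehicle and 100% = reference inhibitor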
# Target sequence (P9WQA3 whole entry, looked up): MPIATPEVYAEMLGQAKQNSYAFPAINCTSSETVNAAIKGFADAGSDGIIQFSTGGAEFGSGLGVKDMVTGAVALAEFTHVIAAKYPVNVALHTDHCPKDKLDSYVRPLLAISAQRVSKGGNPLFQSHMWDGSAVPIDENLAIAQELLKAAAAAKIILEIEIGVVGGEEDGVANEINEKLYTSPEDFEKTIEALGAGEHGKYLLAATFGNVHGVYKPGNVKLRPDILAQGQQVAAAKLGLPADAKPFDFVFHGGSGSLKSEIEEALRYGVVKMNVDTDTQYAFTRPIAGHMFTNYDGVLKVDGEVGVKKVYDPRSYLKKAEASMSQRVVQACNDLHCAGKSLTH
# Vc quorum ag – quorum light induction in luxS cqsA deficient V. cholerae; activation, % at 18.7 µM; 350,000 tested, 0.16% active; V. cholerae BH1578 lux reporter, luminescence, 6 h; AID 588436; in the data active = activation mostly above about 9.7%, no sharp cut-off
# GDH-TPI inh – inhibits GDH-TPI coupling enzymes, artifact for Mtb FBA screen. GDH-TPI coupled enzyme counterscreen, NADH absorbance. inhibition, % at 4.8 µM. 360,000 tested, 1.2% active;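 note: 0% = DMSO wells and 100% = wells lacking the enzyme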
# Numbers without * were called inactive; i = inactive; x = no result shown; + = active, no number. Most compounds without a hit are left out; they make up all but 3.9% or so of the library. Cut-off read from the data, not from the text of the source, unless noted: active = inhibition above about 30%; inactive = the rest.
SMILES,CCHF vOTU inh,FBA Mtb inh,Vc quorum ag,GDH-TPI inh
COC(=O)[C@]12C[C@H](CC(=O)NCc3cccc(C(F)(F)F)c3)C(=O)N(CCc3ccc(OC)c(OC)c3)C1=C[C@H](C(C)C)O[C@@H]2C1CC1,25.4,x,x,x
CCOC(=O)c1c(NC(=O)Cn2nnc3ccccc32)sc2c1CCC(C)C2 (centres undefined),8.2,-0.6,i,3.6
CCC(C)n1c(S(=O)(=O)O)nc2ccccc21 (centres undefined),-3.7,-0.1,-0.2,-1.9
N#Cc1c(N)n(CCNC(=O)c2ccc(Cl)cc2)c2nc3ccccc3nc12,-185.0,199.1*,i,18.2
Cc1ccccc1N(CC(=O)N/N=C/c1ccccc1Cl)C(=O)c1ccccc1,-6.2,-0.3,i,11.7
COc1ccc(Cn2cc(F)c(=O)n(C)c2=O)cc1[N+](=O)[O-],0.3,-4.3,-0.7,10.2
CCOC(=O)c1c(N)n(CCCOC(=O)c2ccco2)c2nc3ccccc3nc12,-193.5,+,i,9.2
Cc1ccc(C(=O)CC(SCC(=O)O)c2ccc([N+](=O)[O-])cc2)cc1 (centres undefined),-13.4,1.4,-0.5,8.1
O=C(/C=C/c1ccccc1)CCN1CCOCC1,-13.3,0.7,i,17.2
C=CS(=O)(=O)c1c2cc(OC)ccc2nc2ccc(OC)cc12,-28.2,38.2*,5.6,8.6
Cc1ccccc1NC(=O)NCCCN1CCN(c2ccccc2)CC1,-17.1,2.0,1.6,7.1
C/C(Cl)=C/Cn1c(SC(C)C)nc2c1c(=O)[nH]c(=O)n2C,x,3.4,-0.5,0.8
O=C(COc1ccc([N+](=O)[O-])cc1)N/N=C/c1cc([N+](=O)[O-])ccc1N1CCOCC1,-9.8,-3.2,-0.3,48.1*
CCc1ccc2c(CSc3nnnn3C)cc(=O)oc2c1,-6.1,8.1,i,33.8*
CC(=O)C1(C)N(O)C(C)(C)C(c2ccco2)=[N+]1[O-] (centres undefined),-6.8,-3.5,-0.3,3.4
O=C(O)c1cccc(N2C(=O)c3ccc4c5c(ccc(c35)C2=O)C(=O)N(c2cccc(C(=O)O)c2)C4=O)c1,5.2,-3.1,-0.6,38.3*
COc1cc(/C=N/NC(=O)Cc2ccccc2)cc([N+](=O)[O-])c1O,22.7,-7.3,-0.4,58.6*
CCOc1ccc(N2C(=O)CN=C2Nc2ccccc2F)cc1,-3.7,4.8,i,5.4
Cc1c(OCC(=O)NCCN2CCOCC2)ccc2c1oc(=O)c1ccccc12,-29.1,124.0*,-0.2,13.9
Clc1ccc2c(c1)-c1ccccc1C1=NCCN12,-4.8,51.5*,-6.0,20.0
C/C(=N\Nc1ccccn1)c1ccc(Br)s1,19.8,-0.2,i,37.9*
CNc1cncc(-c2ccoc2)n1,-260.9,177.0*,i,5.8
COc1cc(Cl)c(C)cc1NC(=O)Cn1c(NCCO)nc2ccccc21,3.0,-3.3,-0.5,-2.5
COc1cc(OC)nc(NC(=O)CS(=O)(=O)c2ccccc2)n1,-13.7,0.1,33.3*,4.7
COc1ccc(Cc2nnc3n2N=C(c2cc4ccccc4o2)CS3)cc1OC,6.1,-1.9,-5.9,40.9*
SMILES,CCHF vOTU inh,FBA Mtb inh,Vc quorum ag,GDH-TPI inh
O=C(O)c1ccc(NCc2cccc(Br)c2)cc1,9.9,-3.0,3.4,0.8
O=C(C1=C(O)C(=O)N(CCN2CCOCC2)C1c1ccc(F)cc1)c1cccs1 (centres undefined),-2.9,-0.2,i,2.3
CC(=O)Nc1ccc(S(=O)(=O)N(C)CC(=O)Nc2ccccc2N2CCCC2)cc1,-2.9,-1.9,i,-6.9
O=C(NCCc1nc2ccccc2[nH]1)/C(=C/c1ccco1)NC(=O)c1ccc(Br)o1,0.9,-2.2,-0.3,33.5*
CC1CCN(c2ccc3nnc(CCC(=O)NCC(C)c4ccccc4)n3n2)CC1 (centres undefined),11.2,-0.6,-6.2,11.2
CCOC(=O)N1CCN(C(=O)c2cc3c(s2)-c2c(C)cccc2OC3)CC1,-136.4,143.4*,-7.1,20.7
CCOc1ccc(CCNC(=O)c2cc3c(s2)CS(=O)(=O)C3)cc1OCC,2.3,1.2,-0.5,9.5
Cc1cc(=O)oc2c3c(cc(OCC(=O)NCc4cccnc4)c12)OC(C)(C)CC3,-206.9,+,-0.4,21.6
Cc1ccc2nc(-c3ccc(NC(=O)COCC(=O)O)cc3)sc2c1,-40.3,136.4*,-1.1,24.5
COc1ccc(-n2c(SCC(=O)Nc3nccs3)nc3sc4c(c3c2=O)CCN(C)C4)cc1,5.7,3.3,x,31.9*
CN(C)S(=O)(=O)c1ccc(-c2csc(N/N=C/c3ccco3)n2)cc1,-12.6,-3.0,-0.4,32.9*
Cc1cc(C)c2cc(C#N)c(NCCCNC(=O)c3ccncc3)nc2c1,-12.6,16.4,-0.2,-2.4
CC(=O)Nc1cc(-c2cccc(NS(C)(=O)=O)c2)cn2c(-c3cccc(C(F)(F)F)c3)cnc12,7.4,2.3,i,7.1
O=C(N/N=C/c1ccco1)c1ccc(NC(=O)c2ccccc2Cl)cc1,12.4,-2.1,-0.2,20.8
CC(=O)Nc1ccc(NC(=O)C2CCN(S(C)(=O)=O)CC2)cc1,11.5,-0.9,i,7.1
CCn1c(CO)nc2c1c(=O)[nH]c(=O)n2Cc1ccccc1,8.3,9.1,-8.3,-5.2
COc1ccccc1Cc1c(-c2ccc(OC)c(OC)c2)nc2ccc(Br)cn12,21.9,0.7,x,x
COC(=O)c1nc(-c2ccc(C)cc2)oc1N(C)C,-45.6,114.6*,1.1,17.5
CCOC(=O)c1c(NC(=O)CSc2nnnn2C)sc(C(=O)N(C)C)c1C,10.7,-1.8,i,-0.9
COC(=O)C(C(=O)Nc1cc(C)on1)C1CCCCCC1 (centres undefined),-2.0,1.8,-0.6,-13.6
CC(=O)c1cccc(NC(=O)C2Cc3c(-c4cccc(C(C)=O)c4)ccnc3O2)c1 (centres undefined),11.4,-2.4,-0.3,3.6
NC(N)=NS(=O)(=O)c1ccc(NC(=S)NC(=O)/C=C/c2ccco2)cc1,-15.7,-4.8,-0.6,56.8*
Nc1ccc2nc(-c3cc(Cl)c(N)c(Cl)c3)[nH]c2c1,-21.8,24.9,i,35.4*
Cc1ccc(C(=O)OCC(=O)NCC2CCCO2)c(C)c1 (centres undefined),-6.1,0.7,0.1,0.0
N=C1SCC(=O)N1c1ncc(Cc2ccc(F)cc2)s1,-1.4,0.8,-0.4,31.4*
O=c1[nH]nc(N/N=C/c2ccc(Cl)cc2Cl)c(=O)[nH]1,19.1,0.3,0.1,37.5*
COc1cc(OC)c(C(=O)NCCCn2ccnc2)cc1OC,-4.8,0.7,i,-5.0
COc1ccc(C(=O)Nc2ccc(C(=O)Nc3cccc(C)c3)cc2)cc1,-6.8,-0.3,0.0,-9.6
Cc1nc2ccc(S(=O)(=O)Nc3ccc(-c4nc5cccnc5s4)cc3)cc2s1,-81.9,+,-0.6,30.6
